The list is not random: actives were taken first. Their share in the collection is about 1%.
gsp antagonist = antagonizes gsp, the McCune-Albright syndrome mutation; Potency, µM (titrated, usually from 76.9 µM), for the others: at the highest dose activity change, negative = inhibition, usual class: inhibitors; gsp-mutant cells, cAMP HTRF, 30 min; 340,000 tested, 0.4% active; calls by dose curve; cell line not stated here;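 also: intracellular cAMP measured with PDE inhibitor Ro 20-1724 present during compound exposure; potency is read from the fitted curve at half-maximal effect; % is scaled to controls: 0 for no effect and ±100 for the full control effect; nearly all actives have a fitted effect of over 65% in size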
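HTRF cAMP measurement after 30 min RT detection following 30 min, 37C compound treatment alongside […] (added as 300 uM solution) in G418-selected cells seeded at 2000/well and grown 16–24 h.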
gsp agonist = gsp mutant agonism. AID 624287. Potency, µM (series often up to 76.9 µM), without a hit: top-dose activation (cAMP increase), hits mostly activators. gsp mutant cells, cAMP HTRF, 30 min. 340,000 tested, 0.13% active; active = well fitted activation curve with a large enough effect; inconclusive = small, poorly fitted or top-dose-only effect, or another doubt; inactive = no such curve, though single readings can be large or run the other way; cell line not stated here;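 also: phosphodiesterase inhibitor Ro 20-1724 added with compounds to block cAMP breakdown; potency is read from the fitted curve at half-maximal effect; nearly all actives have a fitted effect of over 60% in size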
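Cells in DMEM/10% FBS with G418 were pretreated with compounds in DMSO plus […] (300 uM stock) for 30 min at 37C. cAMP was measured by HTRF (cAMP-d2 plus anti-cAMP antibody-K) after 30 min at room temperature.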
RXFP1 antagonist = blocks the human relaxin receptor RXFP1; Q9HBX9; HEK293-RXFP1, relaxin-stimulated cAMP HTRF, 30 min; active compounds read low; activity change, negative = inhibition, % at 57.5 µM; 350,000 tested, 0.59% active; AID 1259400;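 active = activity change of -60% or lower, but not beyond a set lower limit; inconclusive = change between -60% and -40%, or beyond the set limit; inactive = change above -40%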; also: % is scaled to controls: 0 for no effect and ±100 for the full control effect
Target sequence (Q9HBX9 whole entry, looked up): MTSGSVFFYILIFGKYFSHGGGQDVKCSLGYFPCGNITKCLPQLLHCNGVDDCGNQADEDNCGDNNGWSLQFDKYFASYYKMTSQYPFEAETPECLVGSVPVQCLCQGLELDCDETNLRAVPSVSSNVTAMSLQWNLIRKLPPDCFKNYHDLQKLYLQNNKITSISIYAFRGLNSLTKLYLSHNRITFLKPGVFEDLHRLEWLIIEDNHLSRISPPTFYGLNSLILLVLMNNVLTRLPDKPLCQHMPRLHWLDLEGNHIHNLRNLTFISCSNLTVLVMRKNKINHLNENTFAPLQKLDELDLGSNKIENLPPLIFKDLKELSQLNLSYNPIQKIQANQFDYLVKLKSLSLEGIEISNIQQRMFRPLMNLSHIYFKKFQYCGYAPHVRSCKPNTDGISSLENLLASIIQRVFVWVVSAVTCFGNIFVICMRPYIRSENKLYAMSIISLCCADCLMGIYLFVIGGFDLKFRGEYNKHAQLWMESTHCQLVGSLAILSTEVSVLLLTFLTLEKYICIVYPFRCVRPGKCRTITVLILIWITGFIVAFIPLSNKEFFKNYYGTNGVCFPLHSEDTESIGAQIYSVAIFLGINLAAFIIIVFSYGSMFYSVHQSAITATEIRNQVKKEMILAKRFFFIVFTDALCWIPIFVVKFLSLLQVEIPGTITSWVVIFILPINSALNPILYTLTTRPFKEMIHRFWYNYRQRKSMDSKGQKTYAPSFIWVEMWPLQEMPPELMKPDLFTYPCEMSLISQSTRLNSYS
RXFP1 agonist = RXFP1 (human) receptor agonism; Q9HBX9; HEK293T-RXFP1 cAMP TR-FRET, 30 min; response scale: percent of porcine relaxin response, buffer zero; Potency, µM (titrated, usually from 57.5 µM), inactives show top-dose activation, actives largely listed as activators; 370,000 tested, 0.3% active; AID 2676; active = well fitted activation curve with a large enough effect; inconclusive = small, poorly fitted or top-dose-only effect; also: potency is read from the fitted curve at half-maximal effect; % is scaled to controls: 0 for no effect and ±100 for the full control effect; nearly all actives have a fitted effect of over 60% in size
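Agonist response is measured as cAMP accumulation in an RXFP1-transfected HEK293T line under PDE4 inhibition. Values are scaled between buffer-only and 29 nM porcine relaxin, and EC50s come from standard Hill equation fits.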
TSHR antagonist = antagonists of human thyroid stimulating hormone receptor; P16473; TSHR-expressing cells, TSH-stimulated cAMP HTRF, 2 h; active compounds read low; activity change, negative = inhibition, % at 11.5 µM; 330,000 tested, 0.2% active; AID 504810;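 active = activity change below a set negative limit, meaning inhibition stronger than a set level, cut at about -70% in these data; inconclusive = activity change between two set negative limits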; also: % is scaled to controls: 0 for no effect and ±100 for the full control effect
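Antagonism was scored as loss of TSH-driven cAMP in TSHR cells, stimulated with 4nM TSH (EC80) for 2 hours at 37 deg C and detected by homogeneous HTRF competition immunoassay.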
Active calls of the source: *; ? = inconclusive; . = no result shown; [ ] = another dose, or the depositor's remark.

SMILES	gsp antagonist	gsp agonist	RXFP1 antagonist	RXFP1 agonist	TSHR antagonist
Cc1cccc(N2CCN(c3ncnc4c3nc3n4CCCCC3)CC2C)c1 (stereo not given)	.	.	-70*	4%	.
Cc1ccc2nc(-c3ccc(Cl)cc3)cc(C(=O)OCC(=O)c3ccccc3)c2c1	.	.	0	1%	.
O=C(NCCOC(=O)c1ccc(S(=O)(=O)N2CCOCC2)cc1)c1cccnc1	5%	28µM*	9	23%	14
COc1ccc(-c2nc3ccccc3o2)cc1NC(=O)c1cccc2c(Cl)cccc12	.	.	-12	3%	.
COc1cc(/C=C2\SC(=S)NC2=O)ccc1OS(=O)(=O)c1ccccc1	.	.	.	-4%	-74*
CCOc1cc(N2CCOCC2)c(OCC)cc1NC(=O)c1c(C)noc1C	35µM*	-11%	-14	1%	-9
Cc1ccccc1-c1nc2scc(CCNS(=O)(=O)c3ccccc3)n2n1	.	.	-14	-1%	.
CCCCNC(=S)NCC(c1ccccc1)c1c[nH]c2ccccc12 (stereo not given)	-29%	-15%	-9	1%	-3
O=C1c2ccccc2C(=O)c2c(NCc3cccnc3)cccc21	-11%	-33%	7	0%	18
CCN(CC)S(=O)(=O)c1ccc(C(=O)Nc2nnc(NC(=S)Nc3ccccc3)s2)cc1	-5%	-6%[15.4 µM]	-85*	0%	-12
CCn1c(/C=C/c2cc[n+](C)cc2)nc2ccccc21	20%	?	27	28µM*	8
CC(=O)N(Cc1cccnc1)c1nc2c(F)cc(F)cc2s1	.	.	-13	2%	.
Cc1ccc(CS(=O)(=O)c2ncc(Cl)c(C(=O)Nc3nnc(C(C)C)s3)n2)cc1	18µM*	-10%[15.4 µM]	-93*	0%	?
COc1ccccc1NC(=O)CSc1nc2ccccc2c(=O)n1C	35µM*	-24%	-22	-1%	-25
CCOc1ccc(/C=C2\SC(=S)N(C)C2=O)cc1OC	2%	8%	-5	0%	-6
COc1ccc(NC(=O)CSc2ccc3nnc(-c4cccnc4)n3n2)cc1OC	4%	?	10	18µM*	30
CC1CCc2c(sc3nc(-c4cc5ccccc5oc4=O)nc(Cl)c23)C1 (stereo not given)	.	.	.	0%	.
COc1ccc(N2CC(NS(=O)(=O)c3cccs3)CC2=O)cc1OC (stereo not given)	5%	19%[15.4 µM]	-82*	-1%	10
Cc1ccc(CNC(=O)CCCn2c(=O)c3ccccc3n(Cc3ccc(Cl)cc3)c2=O)cc1	.	.	.	1%	.
Cc1ccc(C)c(CSc2cn(CC(=O)N3CCCCCC3)c3ccccc23)c1	.	.	-5	-2%	.
Cc1ccc(C)c(NC(=O)c2ccc3c(c2)N(Cc2ccc(F)cc2)C(=O)CS3=O)c1 (stereo not given)	-4%	-1%	.	0%	19
O=C1NC(=S)SC1=Cc1ccc(Cl)cc1	28µM*	22%	-19	.	.
Brc1ccc(OCc2ccccc2)c(CNCc2ccncc2)c1	?	-28%	-89*	-1%	34
OCCNC(=S)NCCc1ccccc1	15%	-41%	1	0%	0
CCCCn1c(N)c(N(CCC(C)C)C(=O)CSc2nncn2-c2ccccc2)c(=O)[nH]c1=O	7%	21%	7	0%	10
SMILES	gsp antagonist	gsp agonist	RXFP1 antagonist	RXFP1 agonist	TSHR antagonist
Cc1ccc(NC(=O)CCc2nnc3ccc(N4CCN(C)CC4)nn23)cc1F	6%	?	12	25µM*	13
CCCc1nc2ccccc2n1CC(O)COc1ccc(C(=O)OC)cc1 (stereo not given)	.	.	-8	-2%	.
CCOC(=O)c1ccc(NC(=S)N2CCSC2c2c(F)cc(F)cc2F)cc1 (stereo not given)	-15%	17%	-19	-1%	46
Oc1cccc(-c2c3nc(c(-c4cccc(O)c4)c4ccc([nH]4)c(-c4cccc(O)c4)c4nc(c(-c5cccc(O)c5)c5ccc2[nH]5)CC4)C=C3)c1	.	.	-100*	.	.
O=[N+]([O-])c1cccc(S(=O)(=O)Nc2ccc(-c3ccc(N4CCCC4)nn3)cc2)c1	-34%	1%[15.4 µM]	-71*	-1%	0
Cc1cccc(NC(=O)c2cc(NC(=O)C3CCCCC3C(=O)O)ccc2N2CCCCC2)c1 (stereo not given)	35µM*	-38%	2	-1%	-22
CCOc1ccc(NC(=O)N2CC3CCCN3c3ccccc32)cc1 (stereo not given)	.	.	-61*	2%	.
CC(C)c1nnc(NC(=O)c2nc(S(=O)(=O)Cc3ccc(F)cc3)ncc2Cl)s1	28µM*	-17%[15.4 µM]	?	-3%	-75*
Cc1ccc(S(=O)(=O)N2CCN(C(=O)CN3C(=O)NC4(CCCCC4)C3=O)CC2)c(C)c1	9%	8%[15.4 µM]	-61*	1%	-11
Cc1cc2oc(C(=O)Nc3c(C(=O)Nc4ccccc4)oc4ccccc34)cc(=O)c2cc1C	.	.	-8	2%	.
O=C(CNC(=O)c1ccccc1)OCc1cc(=O)n2nc(C3CC3)sc2n1	.	.	.	17%	.
CCc1ccccc1S(=O)(=O)Cc1ccc(C(=O)NCCc2ccc(Cl)cc2)o1	.	.	.	-3%	.
CCn1c(SCC(=O)N2CCC(C)CC2)nnc1-c1ccccc1O	.	.	-5	-1%	.
CCc1ccccc1N(C)C(=O)C1CCCN(c2ncnc3c2nc2n3CCCCC2)C1 (stereo not given)	.	.	-8	5%	.
Nc1ccc(N=Nc2ccccc2O)c(N)c1	-4%	-4%[15.4 µM]	3	.	.
COc1ccc2c(c1)c1ncnc(N3CCN(Cc4ccc5c(c4)OCO5)CC3)c1n2C	.	.	.	8%	-11
CCOc1cc(/C=C2\CCC/C(=C\c3cc(Cl)c(O)c(OCC)c3)C2=O)cc(Cl)c1O	-25%	5%	-69*	0%	-25
O=Cc1c[nH]c2ccc(S(=O)(=O)N3CCCCC3)cc12	.	-48%	-5	.	.
CC(C)Cn1c(=O)c2sccc2n2c(CCCC(=O)NCc3ccccc3Cl)nnc12	.	.	-7	?	.
CCCCN(CC)C(=O)CCn1c(=O)c2cccn2c2cccnc21	.	.	5	-1%	.
O=C(O)c1ccc(Cn2c(SCc3cc(=O)n4cc(Br)ccc4n3)nc3ccsc3c2=O)cc1	.	.	.	16µM*	-1
Cc1ccc(-c2nc(C(=O)NCC3CCCO3)cc3c2[nH]c2ccccc23)cc1 (stereo not given)	?	.	.	0%	-14
Cc1cccc(-c2nc(SCC(=O)N3CCc4ccccc43)c3c(=O)n(C)c(=O)n(C)c3n2)c1	.	.	8	2%	.
COc1ccc(CNC(=O)CCc2nnc3ccc(N4CCC5(CC4)OCCO5)nn23)cc1	6%	0%	14	?	7
CC(=O)NNC(=O)CC(=O)Nc1nc(C23CC4CC(CC(C4)C2)C3)cs1	-7%	-10%	-30	1%	-4
Cc1[nH]n(-c2ncc(-c3ccc(Cl)cc3)s2)c(=O)c1C(c1ccc(Cl)cc1)C(C#N)C#N (stereo not given)	-7%	-6%[15.4 µM]	-88*	1%	-6

Compound activity (PubChem)
